Results reported in the supplement of paper PMC10849652.
The full data set covers some 7,900 targets. This sample favours those with a hit. About 0.6% of all pairs of compound and target were hits.

Compound: C1=CC2=C(C=CC(=C2)/C=C\3/C(=O)NC(=NCC4=CC=CS4)S3)N=C1
Assay: log2 fold change, soluble protein after heating vs DMSO (PISA); higher = thermal stabilisation; K562 cells, 10 uM, 30 min; active = over 0.2 and 3.5 SD of the protein, either way, in both replicates (recomputed)
Method in brief: (§1)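 Soluble protein was defined as the supernatant after 21,000xg for 90 min. It came from K562 cells at 2×10^6 cells/mL given 10 μM compound for 30 min, heated in aliquots for 3 min across 48°C-58°C, pooled, and extracted in PBS with 0.5% NP-40 at 4°C, and was quantified by TMTpro 16plex LC-MS/MS with equalised channel sums. Thermal stability against control samples, from duplicates, is reported as log2 fold change.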

Chain of UniProt Q9BS92 (Q9BS92 whole entry, looked up): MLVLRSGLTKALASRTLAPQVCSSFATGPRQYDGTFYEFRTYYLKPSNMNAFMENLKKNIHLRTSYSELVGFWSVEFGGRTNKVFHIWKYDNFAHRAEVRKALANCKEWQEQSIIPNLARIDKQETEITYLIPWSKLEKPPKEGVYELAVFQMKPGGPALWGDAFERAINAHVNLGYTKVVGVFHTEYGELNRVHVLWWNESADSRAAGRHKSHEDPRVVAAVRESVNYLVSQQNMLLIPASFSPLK
Chain of UniProt Q86TA1 (Q86TA1 whole entry, looked up): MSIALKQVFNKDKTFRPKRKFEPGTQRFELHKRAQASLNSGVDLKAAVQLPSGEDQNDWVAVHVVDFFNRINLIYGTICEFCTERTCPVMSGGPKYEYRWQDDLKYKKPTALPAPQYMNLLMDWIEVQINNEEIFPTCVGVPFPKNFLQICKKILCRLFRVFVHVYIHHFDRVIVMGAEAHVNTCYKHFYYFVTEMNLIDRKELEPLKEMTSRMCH
Chain of MTHFD1, A0A384N5Y3 (A0A384N5Y3 whole entry, looked up): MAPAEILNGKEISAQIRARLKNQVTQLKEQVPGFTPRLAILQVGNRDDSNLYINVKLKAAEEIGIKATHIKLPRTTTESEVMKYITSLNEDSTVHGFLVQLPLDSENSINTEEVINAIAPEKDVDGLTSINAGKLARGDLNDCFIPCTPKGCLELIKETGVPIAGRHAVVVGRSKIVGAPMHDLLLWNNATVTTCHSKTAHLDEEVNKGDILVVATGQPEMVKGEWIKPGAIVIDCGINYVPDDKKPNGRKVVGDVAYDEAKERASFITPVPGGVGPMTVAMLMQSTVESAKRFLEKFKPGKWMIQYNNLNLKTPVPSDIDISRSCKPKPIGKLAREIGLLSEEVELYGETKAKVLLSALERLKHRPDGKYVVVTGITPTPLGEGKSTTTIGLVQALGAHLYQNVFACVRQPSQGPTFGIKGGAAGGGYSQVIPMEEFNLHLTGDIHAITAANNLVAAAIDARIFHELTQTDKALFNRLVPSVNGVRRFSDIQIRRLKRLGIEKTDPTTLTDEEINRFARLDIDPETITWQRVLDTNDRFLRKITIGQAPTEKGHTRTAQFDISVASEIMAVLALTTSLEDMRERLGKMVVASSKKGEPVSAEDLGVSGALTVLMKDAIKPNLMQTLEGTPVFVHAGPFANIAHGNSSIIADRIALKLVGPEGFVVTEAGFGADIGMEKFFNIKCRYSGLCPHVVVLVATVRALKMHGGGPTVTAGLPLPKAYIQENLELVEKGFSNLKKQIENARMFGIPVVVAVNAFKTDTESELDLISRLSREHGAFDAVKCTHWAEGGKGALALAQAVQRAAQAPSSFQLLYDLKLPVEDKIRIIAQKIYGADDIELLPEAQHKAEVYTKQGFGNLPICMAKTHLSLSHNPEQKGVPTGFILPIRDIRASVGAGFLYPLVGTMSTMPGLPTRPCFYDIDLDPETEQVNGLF
Chain of NA, A0A494C071 (A0A494C071 whole entry, looked up): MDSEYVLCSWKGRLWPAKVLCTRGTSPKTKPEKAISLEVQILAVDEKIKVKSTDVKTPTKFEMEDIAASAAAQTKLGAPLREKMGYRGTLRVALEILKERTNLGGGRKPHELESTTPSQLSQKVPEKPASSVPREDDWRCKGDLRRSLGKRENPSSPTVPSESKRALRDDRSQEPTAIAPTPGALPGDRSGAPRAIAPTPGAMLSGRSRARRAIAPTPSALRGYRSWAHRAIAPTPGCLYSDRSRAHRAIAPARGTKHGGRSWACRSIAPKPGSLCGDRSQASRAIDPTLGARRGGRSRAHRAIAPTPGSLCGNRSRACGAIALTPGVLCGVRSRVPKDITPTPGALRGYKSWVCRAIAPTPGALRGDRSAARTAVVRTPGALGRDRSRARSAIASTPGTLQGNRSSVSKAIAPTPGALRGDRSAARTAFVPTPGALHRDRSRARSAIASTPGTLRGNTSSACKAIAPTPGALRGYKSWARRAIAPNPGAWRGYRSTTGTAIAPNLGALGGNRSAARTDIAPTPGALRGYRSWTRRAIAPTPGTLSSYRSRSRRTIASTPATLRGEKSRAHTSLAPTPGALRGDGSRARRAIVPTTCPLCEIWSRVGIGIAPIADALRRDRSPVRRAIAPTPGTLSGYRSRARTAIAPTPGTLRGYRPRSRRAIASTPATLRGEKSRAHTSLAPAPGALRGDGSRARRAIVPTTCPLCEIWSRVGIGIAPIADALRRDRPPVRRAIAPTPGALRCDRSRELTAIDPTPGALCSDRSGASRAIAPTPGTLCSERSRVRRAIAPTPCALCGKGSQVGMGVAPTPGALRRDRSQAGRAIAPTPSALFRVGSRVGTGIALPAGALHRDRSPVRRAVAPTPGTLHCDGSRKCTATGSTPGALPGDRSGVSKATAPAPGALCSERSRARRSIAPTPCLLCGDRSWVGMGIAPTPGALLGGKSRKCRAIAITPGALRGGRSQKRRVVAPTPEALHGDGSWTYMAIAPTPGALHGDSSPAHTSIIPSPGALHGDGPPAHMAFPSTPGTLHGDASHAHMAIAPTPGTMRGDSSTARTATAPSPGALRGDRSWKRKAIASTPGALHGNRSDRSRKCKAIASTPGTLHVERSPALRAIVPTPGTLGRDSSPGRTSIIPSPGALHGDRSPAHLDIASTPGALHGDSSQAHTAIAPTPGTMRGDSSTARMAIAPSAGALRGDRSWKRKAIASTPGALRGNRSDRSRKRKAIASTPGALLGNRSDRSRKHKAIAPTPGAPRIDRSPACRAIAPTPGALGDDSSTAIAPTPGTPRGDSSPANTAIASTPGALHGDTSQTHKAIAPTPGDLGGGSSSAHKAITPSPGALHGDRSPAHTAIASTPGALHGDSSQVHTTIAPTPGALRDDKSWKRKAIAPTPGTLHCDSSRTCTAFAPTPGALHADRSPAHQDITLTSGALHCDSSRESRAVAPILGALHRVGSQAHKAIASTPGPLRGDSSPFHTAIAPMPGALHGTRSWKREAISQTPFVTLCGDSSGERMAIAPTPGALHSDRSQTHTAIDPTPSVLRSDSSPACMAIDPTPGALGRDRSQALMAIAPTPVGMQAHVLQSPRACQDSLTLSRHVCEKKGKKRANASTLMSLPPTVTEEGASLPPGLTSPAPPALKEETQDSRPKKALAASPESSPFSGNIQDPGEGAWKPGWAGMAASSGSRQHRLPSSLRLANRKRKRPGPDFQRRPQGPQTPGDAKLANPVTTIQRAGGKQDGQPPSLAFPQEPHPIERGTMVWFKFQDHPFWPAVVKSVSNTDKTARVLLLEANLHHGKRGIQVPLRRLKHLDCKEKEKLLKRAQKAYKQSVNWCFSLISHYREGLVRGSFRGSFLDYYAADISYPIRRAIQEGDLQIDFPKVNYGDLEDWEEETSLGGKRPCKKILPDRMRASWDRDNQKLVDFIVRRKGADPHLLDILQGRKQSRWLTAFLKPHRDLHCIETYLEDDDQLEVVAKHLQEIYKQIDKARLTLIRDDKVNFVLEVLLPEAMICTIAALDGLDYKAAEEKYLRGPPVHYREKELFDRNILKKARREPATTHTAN
Chain of UniProt Q69YL0 (Q69YL0 whole entry, looked up): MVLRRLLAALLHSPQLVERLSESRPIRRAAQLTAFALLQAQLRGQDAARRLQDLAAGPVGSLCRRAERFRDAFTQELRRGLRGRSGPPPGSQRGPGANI
Chain of UniProt Q8WZ82 (Q8WZ82 whole entry, looked up): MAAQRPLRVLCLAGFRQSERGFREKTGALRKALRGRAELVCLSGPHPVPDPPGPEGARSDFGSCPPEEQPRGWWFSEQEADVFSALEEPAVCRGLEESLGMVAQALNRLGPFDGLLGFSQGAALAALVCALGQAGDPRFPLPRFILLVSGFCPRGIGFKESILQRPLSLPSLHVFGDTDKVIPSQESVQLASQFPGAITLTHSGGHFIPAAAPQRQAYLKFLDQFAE
Chain of UniProt P40692 (P40692 whole entry, looked up): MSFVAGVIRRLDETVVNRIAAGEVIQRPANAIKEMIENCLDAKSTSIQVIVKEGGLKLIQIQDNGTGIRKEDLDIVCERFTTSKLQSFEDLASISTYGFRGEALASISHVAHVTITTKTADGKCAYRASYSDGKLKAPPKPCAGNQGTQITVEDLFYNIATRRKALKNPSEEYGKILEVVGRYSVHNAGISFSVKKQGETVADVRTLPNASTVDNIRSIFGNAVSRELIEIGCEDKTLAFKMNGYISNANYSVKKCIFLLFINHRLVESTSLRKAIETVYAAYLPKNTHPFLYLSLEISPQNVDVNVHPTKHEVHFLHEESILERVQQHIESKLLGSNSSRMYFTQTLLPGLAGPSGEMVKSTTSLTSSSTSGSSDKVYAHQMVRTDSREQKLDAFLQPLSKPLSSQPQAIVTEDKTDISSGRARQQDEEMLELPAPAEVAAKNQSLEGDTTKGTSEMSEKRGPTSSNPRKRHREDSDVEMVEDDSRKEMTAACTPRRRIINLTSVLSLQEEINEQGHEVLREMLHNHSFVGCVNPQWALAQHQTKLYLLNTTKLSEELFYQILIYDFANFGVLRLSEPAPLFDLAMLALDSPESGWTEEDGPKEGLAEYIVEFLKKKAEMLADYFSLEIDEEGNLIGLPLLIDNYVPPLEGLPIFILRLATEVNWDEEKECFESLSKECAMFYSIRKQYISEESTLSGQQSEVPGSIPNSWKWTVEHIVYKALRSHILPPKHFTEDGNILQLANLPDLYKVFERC
Chain of UniProt P25208 (P25208 whole entry, looked up): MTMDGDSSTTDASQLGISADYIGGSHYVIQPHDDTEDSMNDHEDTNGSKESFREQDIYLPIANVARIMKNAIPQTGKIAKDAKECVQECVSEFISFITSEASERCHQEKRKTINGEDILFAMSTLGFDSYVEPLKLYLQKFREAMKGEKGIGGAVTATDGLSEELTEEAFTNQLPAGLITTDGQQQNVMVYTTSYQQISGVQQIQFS
Chain of UniProt O75607 (O75607 whole entry, looked up): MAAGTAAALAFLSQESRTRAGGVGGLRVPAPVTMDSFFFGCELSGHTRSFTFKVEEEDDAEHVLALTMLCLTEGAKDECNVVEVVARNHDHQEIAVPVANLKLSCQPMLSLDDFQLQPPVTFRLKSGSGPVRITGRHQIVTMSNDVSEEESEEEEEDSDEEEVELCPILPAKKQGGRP

log2 fold change, inactive:
MOB3B (UniProt Q86TA1) 0.24
NIPSNAP3B (UniProt Q9BS92) -0.159
NIPSNAP2 (UniProt C9J7B1) -0.16
PAFAH2 (UniProt Q99487) -0.144
MRM2 (UniProt Q9UI43) 0.185
OVCA2 (UniProt Q8WZ82) 0.108
NAP1L1 (UniProt B7Z9C2) 0.156
NA, A0A494C071 -0.005
NA, A0A1W2PSA9 -0.111
OXR1 isoform 2 (UniProt Q8N573) -0.034
MLH1 (UniProt P40692) -0.038
MTHFD1, A0A384N5Y3 0.146
MYH16 (UniProt Q9H6N6) -0.21
NFYB (UniProt P25208) -0.047
MPHOSPH8 isoform 2 (UniProt Q99549) -0.044
ORC3 (UniProt Q9UBD5) -0.104
NPM3 (UniProt O75607) -0.184
NCBP2AS2 (UniProt Q69YL0) 0
NA, A0A2R8Y3M9 0.355
MITF (UniProt O75030) -0.011
NPC1L1 (UniProt Q9UHC9) 0.073

Compound: C1=CC2=NC=CN=C2C=C1/C=C/3\C(=O)NC(=O)S3
Assay: as above
Method in brief: as §1

log2 fold change, inactive:
MOB3B (UniProt Q86TA1) -0.056
NIPSNAP3B (UniProt Q9BS92) 0.031
NIPSNAP2 (UniProt C9J7B1) 0.057
NDUFA7 (UniProt M0R0N0) 0.015
PAFAH2 (UniProt Q99487) -0.02
MOB2 isoform 3 (UniProt Q70IA6) 0.06
OVCA2 (UniProt Q8WZ82) 0.268
MYSM1 (UniProt Q5VVJ2) 0.173
NAP1L1 (UniProt B7Z9C2) 0.175
NA, A0A494C071 0.079
MYLK (UniProt Q15746) -0.005
NUDT7 (UniProt P0C024) -0.066
NA (UniProt J3KR12) 0.254
MLH1 (UniProt P40692) 0.096
MTHFD1, A0A384N5Y3 -0.06
P4HA2 (UniProt O15460) -0.025
MYH16 (UniProt Q9H6N6) 0.284
MON1A (UniProt Q86VX9) -0.262
NKTR (UniProt P30414) -0.149
NA (UniProt B2RBV5) -0.015
NFYB (UniProt P25208) 0.064
NOS1AP (UniProt O75052) -0.02
NPM3 (UniProt O75607) 0.04
NCBP2AS2 (UniProt Q69YL0) 0.106
NA, A0A2R8Y3M9 0.132
NPC1L1 (UniProt Q9UHC9) 0.143
